# Screens (PubChem)
# In the library only some 10% were active in any assay of this set; here they are far more common.
# HEK cytotox = Cytotoxic Profiling in HEK 293 Cell Line of Diverse Libraries Using Quantitative High-Throughput Screening | AID 1345083, 2018 | HEK 293 viability, ATP luminescence (CellTiter-Glo), 48-72 h | Potency, µM (highest dose often 115 µM), for the others: top-dose activity change, negative = cytotoxicity, actives largely listed as inhibitors | hit rate 6.6% among 94,000; also: nearly all actives have a fitted effect of over 60% in size
#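 HEK 293 cells at 250 cells/well were exposed to compounds by pintool transfer for 48 or 72 hr at 37 degree Celsius, 5% CO2. Viability was read as ATP-coupled luminescence with CellTiter-Glo after 10 min at room temperature.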
# Luciferase inh = Firefly luciferase inhibition profiling of diverse chemical library using quantitative high-throughput screening | Luciferin 4-monooxygenase (Photinus pyralis), P08659 | purified P. pyralis luciferase, luminescence, biochemical | Potency, µM (highest dose often 115 µM), usual class: inhibitors | hit rate 2.5% among 76,000 | AID 1347043, 2019; also: nearly all actives have a fitted effect of over 65% in size
#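 Purified 10nM P. pyralis luciferase with 10uM D-luciferin and 10uM ATP in 50mM Tris acetate pH 7.5, 10mM Mg acetate, 0.01% Tween-20, 0.05% BSA. qHTS titration; luminescence read by CCD imager.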
# GPT2 inh = Primary qHTS assay for inhibitors of Glutamate pyruvate transaminase 2 (GPT2). Alanine aminotransferase 2 (Homo sapiens), Q8TD30. Recombinant GPT2, coupled pyruvate oxidase/HRP Amplex Red fluorescence. Potency, µM (doses to about 57.7 µM), for the others: top-dose activity change, negative = inhibition, usual class: inhibitors. hit rate 0.25% among 100,000; also: nearly all actives have a fitted effect of over 60% in size
#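 Fluorescence read-out: pyruvate from GPT2 turnover coupled to pyruvate oxidase, HRP and Amplex Red (0.2mM ThPP, 0.2U/mL PO and HRP, 50uM Amplex final). Substrates 250uM a-KG, 2mM L-alanine; enzyme 10ng/uL; 30 min RT.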
# hNpr1 antagonist = Natriuretic polypeptide receptor (hNpr1) antagonism - Primary qHTS; Atrial natriuretic peptide receptor 1 (Homo sapiens), P16066; HEK293 hNpr1 GloSensor cGMP, ANP-stimulated luminescence; Potency, µM (titrated, usually from 46.3 µM), without a hit: at the top dose activity change, negative = inhibition, actives largely listed as inhibitors; hit rate 1.6% among 76,000; AID 1347048, 2019; calls by dose curve; also: nearly all actives have a fitted effect of over 60% in size
# Target sequence (P16066 whole entry, looked up): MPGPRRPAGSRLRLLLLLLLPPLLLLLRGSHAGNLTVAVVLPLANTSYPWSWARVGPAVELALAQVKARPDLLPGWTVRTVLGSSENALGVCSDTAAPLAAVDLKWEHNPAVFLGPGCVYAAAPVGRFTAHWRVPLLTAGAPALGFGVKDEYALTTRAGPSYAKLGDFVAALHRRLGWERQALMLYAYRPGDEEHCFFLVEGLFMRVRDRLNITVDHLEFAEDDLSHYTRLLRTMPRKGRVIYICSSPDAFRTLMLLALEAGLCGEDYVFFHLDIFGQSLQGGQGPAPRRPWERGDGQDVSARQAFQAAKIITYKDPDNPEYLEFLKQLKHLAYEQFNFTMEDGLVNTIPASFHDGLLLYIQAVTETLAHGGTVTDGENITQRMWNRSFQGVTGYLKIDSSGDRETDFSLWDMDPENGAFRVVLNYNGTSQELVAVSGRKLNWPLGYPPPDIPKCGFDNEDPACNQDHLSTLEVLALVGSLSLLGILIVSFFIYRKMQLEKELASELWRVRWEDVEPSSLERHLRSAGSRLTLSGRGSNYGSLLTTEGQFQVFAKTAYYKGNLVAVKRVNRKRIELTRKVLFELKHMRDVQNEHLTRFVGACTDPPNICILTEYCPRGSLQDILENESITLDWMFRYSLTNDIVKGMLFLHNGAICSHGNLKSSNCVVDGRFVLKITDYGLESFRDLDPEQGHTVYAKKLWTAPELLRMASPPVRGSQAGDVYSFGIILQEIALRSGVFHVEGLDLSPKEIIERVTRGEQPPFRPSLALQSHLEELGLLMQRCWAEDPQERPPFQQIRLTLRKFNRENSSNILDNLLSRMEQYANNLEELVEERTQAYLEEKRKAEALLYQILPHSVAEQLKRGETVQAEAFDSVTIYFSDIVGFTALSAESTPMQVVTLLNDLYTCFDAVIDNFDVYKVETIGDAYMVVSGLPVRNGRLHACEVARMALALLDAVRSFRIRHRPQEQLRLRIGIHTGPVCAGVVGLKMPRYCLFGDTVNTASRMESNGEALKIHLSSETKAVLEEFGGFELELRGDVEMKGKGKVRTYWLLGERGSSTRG
#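 Compound pre-incubated 30 min at room temperature on GloSensor-loaded HEK293 cells stably carrying hNpr1 and the pGS-40F cGMP biosensor. Stimulation uses hNppA at 0.1 nM final; luminescence is taken at baseline and 20 min post-agonist.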
# 3T3 cytotox = Cytotoxic Profiling in NIH 3T3 Cell Line of Diverse Libraries Using Quantitative High-Throughput Screening; NIH 3T3 viability, CellTiter-Glo ATP luminescence, 48-72 h; Potency, µM (series often up to 96.7 µM), inactives show at the top dose activity change, negative = cytotoxicity, most hits filed as inhibitors; hit rate 4.3% among 94,000; AID 1345082, 2018; also: nearly all actives have a fitted effect of over 55% in size
#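 Viability of NIH 3T3 cells after 48 or 72 hr compound treatment at 37 °C was assessed by CellTiter-Glo, with luminescence imaged following a 10 min room-temperature step.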
# An asterisk follows results filed as active; i = inactive; ? = inconclusive; · = no result shown; [ ] = remark or other dose. Unless noted, calls follow the shape of the dose curve; as a rule, active = well fitted curve in the direction sought with a large enough effect; inconclusive = small, poorly fitted or top-dose-only effect, or another doubt; inactive = no such curve, though single readings can be large; an effect the other way counts as inactive or inconclusive. % is scaled to controls: 0 for no effect and ±100 for the full control effect; potency is read from the fitted curve at half-maximal effect.
SMILES,HEK cytotox,Luciferase inh,GPT2 inh,hNpr1 antagonist,3T3 cytotox
CSc1ccc(-c2cccc(CN3CCC(N[S+](=O)([O-])c4c(C)noc4C)CC3)c2)cc1,?,·,·,·,14µM*
O=C(CCc1ccccc1)N1CCN(c2cc(-c3cccs3)[nH]n2)CC1,?,i,i,-5%,?
COc1ccc(N2CC(C(=O)NCCN3CCOC3=O)CC2=O)cc1Cl (stereo not given),-18%,i,-8%,3%,-1%
COc1cccc(CN2CC[C@H](c3nc4ccccc4s3)C2)c1,100µM*,25µM*,i,-30%[70.6 µM],?
CN1C[C@@H](NC(=O)CC(C)(C)CC(=O)O)C[C@H]1c1nc(-c2ccc3c(c2)OCO3)no1,2%[172 µM],50µM*,-1%[88.5 µM],4%[70.6 µM],-1%[174 µM]
CC(=O)N1CCC(C2CCN(Cc3ccccc3F)C2)CC1 (stereo not given),-7%,i,-25%,9%,-2%
COCc1nc(CCNC(=O)c2cnn3c(C)c(Cc4ccccc4Cl)c(C)nc23)no1,?,i,i,0%,?
Fc1ccccc1-c1cnc2n[nH]c(-c3ccccc3)c2n1,112µM*,i,4%[88.5 µM],-19%[70.6 µM],89µM*
CCN1c2cc(C(=O)Nc3ccc(C#N)cc3)ccc2C(=O)N2CCCCCC21 (stereo not given),?,i,-5%,-21%,?
C=CCNC(=O)[C@@H]1Cc2cn(Cc3cccnc3)c3cccc(c23)[C@H](CC(C)C)N1,50µM*,i,3%[88.5 µM],-18%[70.6 µM],?
CCCCCOc1ccc(-c2cc(-c3ccc(C(=O)N[C@H]4C[C@@H](O)[C@@H](O)NC(=O)C5[C@@H](O)[C@@H](C)CN5C(=O)C([C@H](O)CC(N)=O)NC(=O)C([C@H](O)[C@@H](O)c5ccc(O)c(OS(=O)(=O)O)c5)NC(=O)C5C[C@@H](O)CN5C(=O)C([C@@H](C)O)NC4=O)cc3)no2)cc1 (stereo not given in full),·,·,i,·,·
CSc1ccc(C(=O)N2CC(=O)N(Cc3ccc(Cl)cc3)CC(O)C2)cc1 (stereo not given),?,·,·,·,-33%
Cc1nn(-c2ccc(F)cc2)c(Oc2ccccc2F)c1CCC(=O)N1CCSCC1,?,i,4%,-16%,?
COc1ccccc1Nc1ncc2c(n1)CN(C(=O)c1ccc(Oc3ccccc3)cc1)CCN2,35µM*,i,-17%,-4%,?
COc1ccc(-c2nc(-c3c(C)noc3C)cc3[nH]c(C)cc23)cn1,?,i,?,8%[70.6 µM],?
CCc1cccc(NC(=O)c2ccc3c(c2)N(CC)C2CCCCN2C3=O)c1 (stereo not given),?,i,i,0%,?
CC(C)c1ccc(CC(=O)N2CCCc3ncc(C(=O)Nc4cccc(C(F)(F)F)c4)cc32)cc1,32µM*,i,-11%,-27%,?
COc1ccc(-c2nnc(C[C@@H]3C[C@@H](C(C)C)[C@H](CN(C)CCc4ccccn4)C=C3C)o2)cc1,22µM*,i,?,-8%,35µM*
COc1cccc(C(=O)N(C)Cc2ccccc2C(F)(F)F)c1,100µM*,i,i,0%[70.6 µM],?
Cc1ccc(-c2cc(N3CCCN(C(=O)c4cccc(N(C)C)c4)CC3)n[nH]2)cc1C,?,?,?,?,40µM*
Cc1ccccc1N(C)C1CN(Cc2ccc(F)cc2)C1,?,·,-12%[88.5 µM],·,-23%[138 µM]
C#CCNC(=O)[C@@H]1Cc2cn(Cc3nccn3C)c3cccc(c23)[C@H](CC(C)C)N1,?,i,?,2%[70.6 µM],?
COc1ccc(-c2cc3c(=O)n(CCNC(=O)c4ccc(C)c(F)c4)ccn3n2)cc1,3%,i,i,-17%,-14%
O=C1CCN(S(=O)(=O)c2ccc3c(c2)CCC3)CCCC(c2nc(-c3cccnc3)no2)CCN1 (stereo not given),35µM*,i,-11%,3%,?
